14 molecules from PubChem BioAssay (EPA / NIEHS) can be followed below.

As a reminder, the AC50 is the midpoint of the concentration-response curve, whichever way the signal moves.

Structures are written as SMILES. The source holds several records for some structures; these can differ, active in one and inactive in another. Activity calls are given as the source filed them. Rule for the calls: active = hit-call score of the fitted dose curve at least 0.9, where 1 is the maximum; inactive = score below 0.9.

Read-out in this assay: Macrophage Inflammatory Protein-1 Alpha (MIP1a), CCL3 (gene 6348)
Briefly: BSK_IMphg_MIP1a: BioMAP Diversity Plus: IMphg Assay for Macrophage Inflammatory Protein-1 Alpha (MIP1a) Biomarker Activity (AID 2284255). The conditions noted are these: primary human endothelial cells with macrophages. The method, then: BSK_IMphg is a cell-based, multiplexed-readout assay that uses venular endothelial cells and macrophages, a human vascular primary cell, with measurements taken at 24 hours after chemical dosing in a microplate: 96-well plate.BSK_IMphg_MIP1a is an assay component measured in the BSK_IMphg assay. It measures MIP-1a antibody related to regulation of gene expression using ELISA technology.Data from the assay component BSK_IMphg_MIP1a was analyzed at the endpoint, BSK_IMphg_MIP1a, in the positive analysis fitting direction relative to DMSO as the negative control and baseline of activity. Using a type of binding reporter, gain or loss-of-signal activity can be used to understand protein changes. To generalize the intended target to other relatable targets, this assay endpoint is annotated to the 'cytokine' intended target family, where the subfamily is 'inflammatory factor'.
The levels of cell surface (or secreted, indicated by the prefix "s") biomarker endpoints were measured by ELISA. Overt cytotoxicity to cells in confluent adherent cultures (all systems other than the BT system) was assessed by measuring total protein levels using sulforhodamine B (SRB) staining in parallel cultures at the time of biomarker measurements, indicated as SRB endpoints. For proliferation assays for adherent cell types, individual cell types are cultured at sub-confluence and relative cell numbers quantified by SRB staining at time points optimized for each system (48 h: 3C and CASM3C systems; 72 h: BT and HDF3CGF systems; 96 h: SAg system). SRB was performed by staining cells with 0.1% SRB after fixation with 10% TCA and reading wells at 560 nm.Viability and proliferation of PBMC (T cells) was quantified by Alamar Blue reduction for the SAg and BT systems. For PBMC viability (referred to as PBMC Cytotoxicity within the assay endpoint names), cells were plated (75,000/well in a 96-well plate) and then chemical samples added for 1 h before addition of activators, SEB and TSST-1 (20 ng/mL final concentration each). Cells were incubated for 90 h. Then, Alamar Blue (20 uL/well) (Invitrogen, Cat DAL1100) was added for 6 h, and the plates were read with a fluorescence microplate reader at 546/580 nm (excitation/emission). For PBMC proliferation, cells were plated and activated as above but incubated for only 16 h prior to addition of Alamar Blue. Plates were read after 6 h.
On to `COC(=O)C(F)(F)C(F)(F)OC(F)(C(F)(F)F)C(F)(F)OC(F)=C(F)F` (stereo not given), for which the result was inactive. With `OCC(F)(F)OC(F)(F)C(F)(F)OC(F)(F)C(F)(F)OC(F)(F)CO`, the outcome was inactive. Still for that read-out and setting: the value for `O=S(=O)(F)C(F)(F)C(F)(F)C(F)(F)C(F)(F)C(F)(F)C(F)(F)C(F)(F)C(F)(F)F` was “inactive”; that for `O=C(O)C(F)(F)OC(F)(F)C(F)(F)OC(F)(F)C(=O)O` was “inactive”; that for `NC(=O)C(F)(F)C(F)(F)F` was “inactive”. As for `O=C(O)C(F)(OC(F)(F)C(F)(F)C(F)(F)F)C(F)(F)F` (stereo not given), the result was inactive.

On to `FC(F)(F)C(F)(C(F)(F)F)C(F)(F)C(F)(F)CC1CO1` (stereo not given), for which the outcome was inactive. For the molecule `OCC(F)(F)OC(F)(F)C(F)(F)OC(F)(F)C(F)(F)OC(F)(F)F`, the AC50 is 21.2 µM (active) and the result was inactive. Take `CC(O)C(F)(F)C(F)(F)F` (stereo not given): the outcome was inactive. As for `O=C(O)C(F)(F)C(F)(F)C(=O)O`, the result was inactive. Consider `C=CC(=O)OCC(F)(F)C(F)F`, for which the outcome was inactive.

Consider `OCC(F)(F)OC(F)(F)C(F)(F)OC(F)(F)CO`, for which the result was inactive. On the same count and under the same terms, the value for `O=C(O)C=CC(F)(C(F)(F)F)C(F)(F)F` was “inactive”. Still for that read-out and setting: the entry for `O=C(O)C(F)(F)OC(F)(F)C(F)(F)OC(F)(F)F` is “inactive”.
